The panel holds about 79,000 compounds, 15% with a hit somewhere; the sample as a whole holds those more often. Cut-off read from the data, not from the text of the source: active = growth inhibition above about 70%; inactive = the rest. Where a SMILES comes first, the peptide text is derived from it.
Key:
[1] = NCI Yeast Anticancer Drug Screen. Data for the rad50 strain (AID 155);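 note: 0% = growth of vehicle-only cultures of the same strain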; details: S. cerevisiae rad50 strain growth inhibition; at 50.0 µM; active compounds read high
Summary of the method: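 DNA repair mutant yeast, compound exposure, growth read-out; inhibition is taken relative to vehicle.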

[2] = NCI Yeast Anticancer Drug Screen. Data for the mec2-1 strain (AID 157); details: S. cerevisiae mec2-1 strain, at 50.0 µM, active compounds read high
Summary of the method: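 Using mec2-1 yeast: add compound, measure growth, express inhibition versus vehicle-treated cultures.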

[3] = NCI Yeast Anticancer Drug Screen. Data for the sgs1 mgt1 strain (AID 161);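 note: 0% = growth of cultures given vehicle only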; details: S. cerevisiae sgs1 mgt1 strain, at 50.0 µM, active compounds read high
Summary of the method: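 Compounds are added to genetically altered yeast, and growth is compared with cultures given vehicle alone to give percent inhibition.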

[4] = NCI Yeast Anticancer Drug Screen. Data for the cln2 rad14 strain (AID 165);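 note: 0% = growth equal to vehicle treated cultures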; details: S. cerevisiae cln2 rad14 strain, at 50.0 µM, active compounds read high
Summary of the method: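 Yeast strain cln2 rad14, bearing defects in cell cycle control and DNA repair, serves as the test system; values reflect growth inhibition compared with vehicle.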

[5] = NCI Yeast Anticancer Drug Screen. Data for the bub3 strain (AID 167); details: S. cerevisiae bub3 mutant strain, at 50.0 µM, active compounds read high
Summary of the method: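 In this screen, a yeast mutant lacking normal mitotic checkpoint function is challenged with compound. Relative growth versus vehicle gives the inhibition value.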

[6] = NCI Yeast Anticancer Drug Screen. Data for the mlh1 rad18 strain (AID 175); details: S. cerevisiae mlh1 rad18 strain growth inhibition; at 50.0 µM; active compounds read high
Summary of the method: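 Steps: expose repair-defective yeast to compound; measure growth; express inhibition against vehicle-treated controls.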

Measured: growth inhibition

CC(C)N(CCC#N)C(=S)Nc1cccc(C(F)(F)F)c1
inactive: [1] 21.6% | [2] 13.2% | [3] 25.1% | [4] 0.25% | [5] 12.2% | [6] -2.85%

CN1CSCC1C(=O)O (stereo unspecified)
inactive: [1] 13% | [2] -3.25% | [3] -8.45% | [4] -39.4% | [5] -9.1% | [6] 11.8%

CCCCn1cnc2c(N)ncnc21
inactive: [1] -0.05% | [2] -7.75% | [3] -5.45% | [4] -18.1% | [5] 1.45% | [6] -15.5%

C/C(CC/C(C)=N/NC(N)=O)=N/NC(N)=O
inactive: [1] 1.7% | [2] -3.5% | [3] -9.85% | [4] 0.55% | [5] 21.9% | [6] -9.2%

Cc1ccc(NC(Nc2ccc(C)c(Cl)c2)C(Cl)(Cl)Cl)cc1Cl
inactive: [1] 9.65% | [2] -24% | [3] -5.7% | [4] -7.7% | [5] 5.75% | [6] -15.3%

CCOC1(c2ccccc2)NC(=O)NC1(OCC)c1ccccc1 (stereo unspecified)
inactive: [1] 14.2% | [2] 5.75% | [3] 18% | [4] -20.1% | [5] 0.05% | [6] -9.6%

O=C1C(OC(=O)c2ccccc2)=C(OC(=O)c2ccccc2)C(=O)C(OC(=O)c2ccccc2)=C1OC(=O)c1ccccc1
inactive: [1] -7.15% | [2] -1.25% | [3] 13.8% | [4] -22.8% | [5] 2.85% | [6] 2.75%

O=C(O)CCC(=O)NNC(=O)CCC(=O)O
inactive: [1] 16.2% | [2] -2.45% | [3] 4.15% | [4] -8.45% | [5] 14.3% | [6] -22.4%

O=C(O)c1c[nH]c2c([N+](=O)[O-])cccc2c1=O
inactive: [1] 40.4% | [2] 16.5% | [3] 30.7% | [4] 8.5% | [5] 13.6% | [6] 28.4%

N#CC(C(=O)C(=O)Nc1cccc(Cl)c1)c1ccccc1 (stereo unspecified)
inactive: [1] -4.55% | [2] -6.9% | [3] -19% | [4] -89.1% | [5] -11.8% | [6] -4.2%

O=C(CN(Cc1ccccc1)Cc1ccccc1)NC(=O)c1ccccc1
inactive: [1] 4.5% | [2] -7.9% | [3] 8.45% | [4] -36.4% | [5] 9.55% | [6] -10.4%

CC(=O)OCC1=COC(OC(=O)CC(C)(C)OC(C)=O)C2C1=CC(OC(=O)CC(C)C)[C@@]21CO1 (stereo partly specified)
inactive: [1] 14.4% | [2] 16.4% | [3] 3.6% | [4] 6.3% | [5] 6.75% | [6] 9.95%

CCC(C)C(N)C(=O)N1CCCC1C(=O)O (stereo not drawn) (H-Ile-Pro-OH; configuration not given here)
inactive: [1] -23.1% | [2] -4.65% | [3] -1.15% | [4] -25.9% | [5] -2.45% | [6] -3.15%

COc1ccc(C2(C(=O)O)CC(C)=C(C)CC2C(=O)O)cc1 (stereo unspecified)
inactive: [1] -1.45% | [2] -9.05% | [3] -5.25% | [4] 0.6% | [5] -11.7% | [6] 7%

C[C@@H]1CC[C@]2(C(=O)O)CC[C@]3(C)C(=CC[C@@H]4[C@@]5(C)CC[C@H](O)C(C)(C)[C@@H]5CC[C@]43C)[C@@H]2[C@]1(C)O
inactive: [1] 27.1% | [2] 38.5% | [3] 2.75% | [4] 13.5% | [5] 26.4% | [6] -65%

OCCc1c[nH]c2ccccc12
inactive: [1] -18.7% | [2] -16.2% | [3] 10.5% | [4] -17.3% | [5] -1.85% | [6] 11.8%

COc1ccc(Cl)cc1NC(=O)Oc1ccccc1C(N)=O
inactive: [1] -1.05% | [2] 43.5% | [3] 24.6% | [4] -12.8% | [5] 40.6% | [6] 3.1%

CCC1(C(=O)O)OC1(C)c1cccs1 (stereo unspecified)
inactive: [1] -40% | [2] -8.95% | [3] -3.35% | [4] -27.1% | [5] 10.5% | [6] 2%

Cc1cccc(C(=O)c2ccccc2Cc2cccc3ccccc23)c1C
inactive: [1] 5.1% | [2] -6.8% | [3] 7.2% | [4] -6.45% | [5] 9.5% | [6] -15.5%

CC(C)CC(NC(=O)COc1cc(Cl)ccc1Cl)C(=O)O (stereo unspecified)
inactive: [1] -4.3% | [2] 19.2% | [3] 6.3% | [4] -18.6% | [5] -3.25% | [6] -40.4%

CCc1ccc(S(N)(=O)=O)cc1
inactive: [1] 11.1% | [2] -4.1% | [3] -16.3% | [4] -24.6% | [5] -7% | [6] -168%
